Several values for one entry are separate records, joined by “and”; a condition that tells them apart may be missing. Identical values can stand only once. Activity calls are given as the source filed them. Unless noted, the rule behind the calls is not given here.
What was measured:
[1] = hESC survival regulators, cell-based (AID 493140); settings: human embryonic stem cell survival screen; stronger effect = higher value;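 note: cells exposed to compounds for four days before counting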
[2] = sensitizers of A549 cells to miR-34 induction, primary screen, imaging, A549 dox-inducible miR-34, nuclei and caspase counts (AID 1347080;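 active = compounds whose cell count with miR-34 switched on is under 0.7 times the count with it off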); settings: A549 miR-34 inducible, Hoechst nuclei count, 48 h
[3] = inhibitors of Cryptococcus chitosan production, flow cytometry, Cibacron Brilliant Red staining (AID 1347148); settings: Cryptococcus neoformans chitosan, stronger effect = lower value; at 10 µM unless noted;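 note: compound exposure lasted three days at 37 degrees C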
[4] = liver-stage malaria parasite growth inhibition, primary screen, cell-based, HepG2, luciferase luminescence, HepG2 viability (AID 624349; in the data active = parasite load remaining mostly below about 12%, no sharp cut-off; inactive = mostly above about 10%;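 note: 100% = mean of DMSO negative control wells on the same plate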); settings: P. berghei liver stage in HepG2, luciferase luminescence, concentration not given here; parasite load remaining: stronger effect = lower value; viability: measured here: HepG2 viability without parasites
[5] = survival rescue of mitochondrial mutant cells in low glucose, primary screen, MELAS cybrids, Rieske KO mouse fibroblasts, CellTiter-Glo (AID 1508586;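 active = mean z-score across replicates of 1.96 or higher in either the MELAS or the Rieske mutant cell line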;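 note: z relative to plate mean and SD of compound and empty wells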)
[6] = circadian clock period modulators, cell-based, LOPAC library, luminescence reporter (AID 2774); settings: circadian reporter cells, at 7 µM, actives lie on both sides;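 note: values are relative to mean of DMSO wells on each plate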
[7] = system: Hepatitis C virus NS3 helicase; assay: HCV NS3 helicase inhibitors, primary screen, biochemical, fluorescence polarization, LOPAC1280 library (AID 687035; in the data active = inhibition above about 37%); settings: Purified HCV NS3 helicase, Cy5-dT15 ssDNA binding fluorescence polarization; stronger effect = higher value; concentration not given here
[8] = Cy5 fluorescence quenching or enhancement artefacts, artefact control for HCV NS3 helicase inhibitor project, biochemical, LOPAC1280 (AID 687037); settings: Cy5-DNA-NS3h complex fluorescence interference counterscreen
[9] = phospholipid biosynthesis inhibitors in animal cells, primary screen, cell-based, LOPAC library, screen 4 (AID 1347384); settings: phospholipid biosynthesis inhibition screen, at 10 µM
[10] = viability rescue of complex I mutant cybrids, primary screen, cell-based, galactose medium, ATP luminescence (AID 1645843;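 active = z-score of at least 1.8 in each of two replicates, scored against plate mean and spread of sample wells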;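 note: positive z means more ATP and so rescue of galactose-driven cybrid death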); settings: complex I mutant cybrid cells, 72 h, stronger effect = higher value
[11] = stronger effect = lower value, cell number ratio, induced over uninduced
[12] = measured here: relative caspase fold change +Dox/-Dox
[13] = measured here: total cells with miR-34 induction, stronger effect = lower value
[14] = measured here: total cells without miR-34 induction
[15] = MELAS cybrid survival, CellTiter-Glo 48 h, stronger effect = higher value
[16] = Rieske KO mouse fibroblast survival, CellTiter-Glo 72 h

Q: With CCCCC/C=C\C/C=C\C/C=C\C/C=C\CCCCCC(=O)O as the compound, how does the survival [1] read?
A: 79.5 (inactive)

Q: And the fold change [2, 11]?
A: 1.01 (inactive) and 0.958 (inactive)

Q: And the fold change [2, 12]?
A: 1.23 and 0.967

Q: And the cell count [2, 13]?
A: 6030 and 5700

Q: And the cell count [2, 14]?
A: 5980 and 5950

Q: What about the fold fluorescence [3] of the same compound?
A: 4.08 (inactive)

Q: Which results are given for COc1cc2ncc(-c3ccccc3)nc2cc1OC?
A: survival [1]: 66.2 (inactive); parasite load remaining [4]: 37% (inactive); viability [4]: 96.9%; fold change [2, 11]: 0.803 (inactive) and 0.84 (inactive); fold change [2, 12]: 1.43 and 0.498; cell count [2, 13]: 3060 and 6730; cell count [2, 14]: 3820 and 8010; fold fluorescence [3]: 6 [at 187.8 µM] (inactive); z-score [5, 15]: 0.0666 (inactive); z-score [5, 16]: 1.44

Q: What does the source list for COc1cc(/C=C/c2ccc(Cl)cc2)cc(OC)c1?
A: fold change [2, 11]: 1.01 (inactive); fold change [2, 12]: 0.802; cell count [2, 13]: 6120; cell count [2, 14]: 6070

Q: With CC[N+](C)(CC)CCC[n+]1c(-c2ccccc2)c2cc(N)ccc2c2ccc(N)cc21 as the compound, how does the survival [1] read?
A: 5.17 (inactive)

Q: What about the parasite load remaining [4] of the same compound?
A: 62.2% (inactive)

Q: What about the viability [4] of the same compound?
A: 92.5%

Q: And the fold change [2, 11]?
A: 0.82 (inactive) and 0.917 (inactive)

Q: What about the fold change [2, 12] of the same compound?
A: 1.46 and 1.13

Q: And the cell count [2, 13]?
A: 7160 and 5250

Q: What about the cell count [2, 14] of the same compound?
A: 8730 and 5720

Q: What about the fold fluorescence [3] of the same compound?
A: 8.39 [at 120.6 µM] (inactive)

Q: And the z-score [5, 15]?
A: -0.661 (inactive)

Q: What about the z-score [5, 16] of the same compound?
A: 1.71

Q: For O=c1oc(Cl)c(Cl)c2ccccc12, which period change [6] is on record?
A: -0.015 h (inactive)

Q: What about the inhibition [7] of the same compound?
A: -3% (inactive)

Q: And the fluorescence ratio (interference) [8]?
A: 1 (inactive)

Q: What about the fold change [2, 11] of the same compound?
A: 1.11 (inactive) and 1.06 (inactive)

Q: And the fold change [2, 12]?
A: 1.14 and 0.927

Q: And the cell count [2, 13]?
A: 6300 and 1380

Q: What about the cell count [2, 14] of the same compound?
A: 5680 and 1300

Q: And the fold fluorescence [3]?
A: 6.4 [at 232.5 µM] (inactive)

Q: And the outcome [9]?
A: inactive

Q: And the z-score [10]?
A: -1.02 (inactive)

Q: With CCCCC[C@H](O)/C=C/[C@H]1[C@H](O)CC(=O)[C@@H]1C/C=C\CCCC(=O)Oc1ccc(NC(C)=O)cc1 as the compound, how does the fold change [2, 11] read?
A: 0.993 (inactive)

Q: What about the fold change [2, 12] of the same compound?
A: 0.876

Q: What about the cell count [2, 13] of the same compound?
A: 6020

Q: What about the cell count [2, 14] of the same compound?
A: 6060

Q: For CCCCCCCCCCC/C=C\C(C)(C)/C=C\CCCC(=O)O, which period change [6] is on record?
A: -0.11 h (inactive)

Q: And the survival [1]?
A: 88.8 (inactive)

Q: And the inhibition [7]?
A: 0% (inactive)

Q: And the fluorescence ratio (interference) [8]?
A: 0.9 (inactive)

Q: What about the fold change [2, 11] of the same compound?
A: 0.986 (inactive) and 1.01 (inactive)

Q: What about the fold change [2, 12] of the same compound?
A: 1.15 and 1.25

Q: What about the cell count [2, 13] of the same compound?
A: 9810 and 5810

Q: And the cell count [2, 14]?
A: 9950 and 5750

Q: What about the fold fluorescence [3] of the same compound?
A: 5.21 (inactive)

Q: And the outcome [9]?
A: inactive

Q: What about the z-score [10] of the same compound?
A: 0.145 (inactive)

Q: What does the source list for CC(C)(C)c1cc(/C=C(\C#N)C(N)=S)cc(C(C)(C)C)c1O?
A: period change [6]: 0.535 h (inactive); survival [1]: 106 (inactive); inhibition [7]: 5% (inactive); fluorescence ratio (interference) [8]: 1 (inactive); fold change [2, 11]: 1.09 (inactive) and 1.17 (inactive); fold change [2, 12]: 1.31 and 0.937; cell count [2, 13]: 4070 and 1820; cell count [2, 14]: 3720 and 1560; fold fluorescence [3]: 11.2 [at 158 µM] (inactive); outcome [9]: active; z-score [10]: -1.35 (inactive)

Q: For CC/C=C\C/C=C\C/C=C\CCCCCCCCCC(=O)O, which survival [1] is on record?
A: 95.1 (inactive)

Q: And the fold change [2, 11]?
A: 1.09 (inactive) and 1.03 (inactive)

Q: And the fold change [2, 12]?
A: 1.26 and 1.06

Q: What about the cell count [2, 13] of the same compound?
A: 5750 and 5880

Q: What about the cell count [2, 14] of the same compound?
A: 5250 and 5730

Q: And the fold fluorescence [3]?
A: 4.88 (inactive)

Q: For Nc1ccc2c3c(cccc13)C(=O)NC2=O, which period change [6] is on record?
A: 0.025 h (inactive)

Q: And the inhibition [7]?
A: -1% (inactive)

Q: And the fluorescence ratio (interference) [8]?
A: 1 (inactive)

Q: What about the fold change [2, 11] of the same compound?
A: 0.949 (inactive) and 1.13 (inactive)

Q: What about the fold change [2, 12] of the same compound?
A: 1.39 and 0.672

Q: What about the cell count [2, 13] of the same compound?
A: 8220 and 6020

Q: And the cell count [2, 14]?
A: 8660 and 5330

Q: And the fold fluorescence [3]?
A: 4.37 [at 235.6 µM] (inactive)

Q: And the outcome [9]?
A: inactive

Q: And the z-score [10]?
A: 0.605 (inactive)

Q: Which period change [6] does the source give for CCCCCC[C@@H]([C@@H](C)O)n1cnc2c(N)ncnc21 here?
A: 0.15 h (inactive)

Q: What about the inhibition [7] of the same compound?
A: -4% (inactive)

Q: And the fluorescence ratio (interference) [8]?
A: 1 (inactive)

Q: And the fold change [2, 11]?
A: 0.934 (inactive) and 0.834 (inactive)

Q: And the fold change [2, 12]?
A: 0.993 and 0.703

Q: What about the cell count [2, 13] of the same compound?
A: 8420 and 3190

Q: What about the cell count [2, 14] of the same compound?
A: 9020 and 3820

Q: And the fold fluorescence [3]?
A: 5.1 [at 180.3 µM] (inactive)

Q: What about the outcome [9] of the same compound?
A: inactive

Q: And the z-score [10]?
A: -0.69 (inactive)

Q: With CCCCC[C@H](O)/C=C/[C@H]1CC[C@H](O)[C@@H]1CCCCCCC(=O)O as the compound, how does the fold change [2, 11] read?
A: 0.966 (inactive)

Q: And the fold change [2, 12]?
A: 1.33

Q: What about the cell count [2, 13] of the same compound?
A: 6200

Q: What about the cell count [2, 14] of the same compound?
A: 6420

Q: What does the source list for CCCCC[C@H](O)/C=C/[C@H]1C=CC(=O)[C@@H]1CCCCCCC(=O)O?
A: survival [1]: 103 (inactive); fold change [2, 11]: 0.912 (inactive) and 0.844 (inactive); fold change [2, 12]: 1.4 and 1.79; cell count [2, 13]: 5980 and 4550; cell count [2, 14]: 6560 and 5390; fold fluorescence [3]: 4.35 (inactive)

Q: For CCCCC/C=C\C/C=C\C/C=C\C/C=C\CCCC(=O)OC(CO)CO, which survival [1] is on record?
A: 72.6 (inactive)

Q: What about the fold change [2, 11] of the same compound?
A: 0.947 (inactive) and 1.01 (inactive)

Q: What about the fold change [2, 12] of the same compound?
A: 1.17 and 0.841

Q: And the cell count [2, 13]?
A: 6380 and 5230

Q: And the cell count [2, 14]?
A: 6740 and 5180

Q: And the fold fluorescence [3]?
A: 5.06 (inactive)

Q: For CCCCC/C=C\C/C=C\CCCCCCCC(=O)O, which survival [1] is on record?
A: 55.7 (inactive)

Q: And the fold change [2, 11]?
A: 0.973 (inactive) and 1.02 (inactive)

Q: What about the fold change [2, 12] of the same compound?
A: 1.17 and 0.947

Q: What about the cell count [2, 13] of the same compound?
A: 6220 and 5980

Q: And the cell count [2, 14]?
A: 6400 and 5840

Q: What about the fold fluorescence [3] of the same compound?
A: 4.86 (inactive)

Q: What does the source list for CCCCCCCCCCCCC/C=C/[C@@H](O)[C@H](CO)N(C)C?
A: survival [1]: 80.2 (inactive); fold change [2, 11]: 1.08 (inactive) and 0.933 (inactive); fold change [2, 12]: 1.39 and 1.34; cell count [2, 13]: 5480; cell count [2, 14]: 5090 and 5880; fold fluorescence [3]: 6.79 (inactive)

Q: Which survival [1] does the source give for CCCCCCCCCCCCC/C=C/[C@@H](O)[C@H](CO)NCCCCCCCC here?
A: 61.3 (inactive)

Q: What about the fold change [2, 11] of the same compound?
A: 0.925 (inactive) and 1 (inactive)

Q: What about the fold change [2, 12] of the same compound?
A: 1.2 and 0.737

Q: And the cell count [2, 13]?
A: 5120 and 5820

Q: And the cell count [2, 14]?
A: 5540 and 5810

Q: And the fold fluorescence [3]?
A: 10.3 (inactive)
